Experimental data taken from PubChem BioAssay AID624137 (Broad Institute, 2012).
Out of some 31,000 compounds screened, about 360 (1.2%) were called active. The rule behind the calls is not given here. Shown is part of a subset that was picked to be rich in actives.

Biological target: DNA-binding protein inhibitor ID-4 (Homo sapiens) (UniProt P47928)
Assay: PubChem AID 624137;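 note: a binder raises fluorescence above local background on the spot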
Settings: small molecule microarray, Flag-ID4 binding, fluorescence F/B

DNA-binding protein inhibitor ID-4 (Homo sapiens), sequence (P47928 whole entry, looked up): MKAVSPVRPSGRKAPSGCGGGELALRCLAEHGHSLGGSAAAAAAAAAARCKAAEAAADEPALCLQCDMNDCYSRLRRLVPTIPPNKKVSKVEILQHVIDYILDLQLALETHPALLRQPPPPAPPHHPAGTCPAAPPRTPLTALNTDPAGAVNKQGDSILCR

| Structure (SMILES) | outcome |
| --- | --- |
| Cc1ccc(OC(=O)N(C)C[C@@H]2OCc3cnnn3CCCC(=O)N([C@H](C)CO)C[C@@H]2C)cc1 | inactive |
| Cc1cc(OCc2cc(C(=O)O)oc2C)c2c3c(c(=O)oc2c1)CCCC3 | inactive |
| COc1ccc2[nH]cc(CCNCc3ccc(Br)cc3)c2c1 | inactive |
| c1cncc(CNCCc2c[nH]c3ccccc23)c1 | active |
| COC(/C=C/CC/C=C/C(=O)O)C(O)C(C)C(O)/C(C)=C/C(C)C(=O)CCCC1CC(=O)NC(=O)C1 (stereo not given) | inactive |
